Laboratory results as given in the supplement of paper PMC7366291.
Counter-ions that a name gives are not always drawn.

Tested on: Danio rerio Tg(wt1b:EGFP) embryo, pronephros
Assay: fraction of imaged embryos annotated as normal kidney; higher = less nephrotoxic; extreme values may be limits of the assay
Conditions: 25 µM; exposure: 24-48 hpf
Outline: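 Dechorionated Tg(wt1b:EGFP) zebrafish embryos were incubated with 25 μM compound in 0.5% DMSO, 5 mM HEPES-buffered E3 and 0.003% PTU from 24 to 48 hpf at 28.5°C. Pronephroi were then imaged by widefield fluorescence, and the fraction of embryos per treatment assigned by hand to the normal-kidney category is given.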

Compared with `CC1(C)S[C@@H]2[C@H](NC(=O)[C@H](C(=O)O)c3ccsc3)C(=O)N2[C@H]1C(=O)O` [Ticarcillin sodium], `CC1(C)S[C@@H]2[C@H](NC(=O)[C@H](NC(=O)N3CCNC3=O)c3ccccc3)C(=O)N2[C@H]1C(=O)O` [Azlocillin sodium salt] is lower in “fraction of imaged embryos annotated as normal kidney” value (“fraction of imaged embryos annotated” below): 0.8 for the first, 0.5 for the second.

Compared with `COc1nc(C)nc(Cl)c1NC1=NCCN1` [Moxonidine], `COC(=O)[C@H](c1ccccc1Cl)N1CCc2sccc2C1` [Clopidogrel] is lower in “fraction of imaged embryos annotated” value: 1 for the first, 0.833 for the second.

First: Cc1nccn1CC1CCc2c(c3ccccc3n2C)C1=O (stereo not given) [Ondansetron Hydrochloride]
Second: Cc1[nH]cnc1CN1CCc2c(c3ccccc3n2C)C1=O [Alosetron hydrochloride]
The “fraction of imaged embryos annotated” value of the first is lower: 0.833 for the first, 0.917 for the second.

Going from `C[C@]12CC[C@@H]3c4ccc(O)cc4CC[C@H]3[C@@H]1CCC2=O` [Estrone] to `C#C[C@]1(O)CC[C@H]2[C@@H]3[C@H](C)CC4=C(CCC(=O)C4)[C@H]3CC[C@@]21C` [Tibolone], the “fraction of imaged embryos annotated” value falls from 1 to 0.75.

First: N=C(N)c1ccc(OCCCCCOc2ccc(C(=N)N)cc2)cc1 [Pentamidine isethionate]
Second: CCc1ccc(CCOc2ccc(CC3SC(=O)NC3=O)cc2)nc1 (stereo not given) [Pioglitazone]
The “fraction of imaged embryos annotated” value of the first is higher: 1 for the first, 0.75 for the second.

`Cc1cccc(C)c1NC(=O)C1CCCCN1C` (stereo not given) [Mepivacaine hydrochloride] and `CCN1CCC[C@H]1CNC(=O)c1c(OC)ccc(Br)c1OC` [Remoxipride Hydrochloride] are the same in “fraction of imaged embryos annotated” value: 0.917 for the first, 0.917 for the second.

`CN1CCCN(C(c2ccccc2)c2ccc(Cl)cc2)CC1` (stereo not given) [Homochlorcyclizine dihydrochloride] and `O=C(O)COCCN1CCN(C(c2ccccc2)c2ccc(Cl)cc2)CC1` (stereo not given) [Cetirizine dihydrochloride] are the same in “fraction of imaged embryos annotated” value: 1 for the first, 1 for the second.

Going from `CO/N=C(\C(=O)N[C@@H]1C(=O)N2C(C(=O)OC(C)OC(C)=O)=C(COC(N)=O)CS[C@H]12)c1ccco1` (stereo not given in full) [Cefuroxime axetil] to `CC(C)(C)C(=O)OCOC(=O)[C@@H]1N2C(=O)[C@@H](NC(=O)[C@H](N)c3ccccc3)[C@H]2SC1(C)C` [Pivampicillin], the “fraction of imaged embryos annotated” value rises from 0.917 to 1.

First: Cn1cnc([N+](=O)[O-])c1Sc1ncnc2[nH]cnc12 [Azathioprine]
Second: Cc1ncc([N+](=O)[O-])n1CCO [Metronidazole]
The “fraction of imaged embryos annotated” value of the first is lower: 0.833 for the first, 0.917 for the second.

First: O=C(c1ccc(F)cc1)C1CCN(CCn2c(=O)[nH]c3ccccc3c2=O)CC1 [Ketanserin tartrate hydrate]
Second: CC(C(=O)O)c1ccc(N2Cc3ccccc3C2=O)cc1 (stereo not given) [Indoprofen]
The “fraction of imaged embryos annotated” value of the first is higher: 0.833 for the first, 0.2 for the second.

Compared with `CCN(CC)CCNC(=O)c1cc(Cl)c(N)cc1OC` [Metoclopramide monohydrochloride], `NC(CO)C(=O)NNCc1ccc(O)c(O)c1O` (stereo not given) [Benserazide hydrochloride] is lower in “fraction of imaged embryos annotated” value: 0.833 for the first, 0.667 for the second.

First: C=CCOC(Cn1ccnc1)c1ccc(Cl)cc1Cl (stereo not given) [Enilconazole]
Second: CNCCC=C1c2ccccc2CCc2ccccc21 [Nortriptyline hydrochloride]
The “fraction of imaged embryos annotated” value of the first is higher: 1 for the first, 0.833 for the second.

Going from `CC(C)NCC(O)COc1ccc(COCCOC(C)C)cc1` (stereo not given) [Bisoprolol fumarate] to `CN(Cc1ccc(C(C)(C)C)cc1)Cc1cccc2ccccc12` [Butenafine Hydrochloride], the “fraction of imaged embryos annotated” value rises from 0.583 to 0.909.

Going from `COc1ccccc1Oc1c(NS(=O)(=O)c2ccc(C(C)(C)C)cc2)nc(-c2ncccn2)nc1OCCO` [Bosentan] to `CN1CCC(=C2c3ccccc3CCc3cccnc32)CC1` [Azatadine maleate], the “fraction of imaged embryos annotated” value rises from 0.833 to 1.

First: CCCCC(CC)CN1CN(CC(CC)CCCC)CC(C)(N)C1 (stereo not given) [Hexetidine]
Second: CC(=O)OC(C)C[N+](C)(C)C (stereo not given) [Methacholine chloride]
The “fraction of imaged embryos annotated” value of the first is lower: 0.75 for the first, 0.833 for the second.

Compared with `CC(=O)[C@@]1(O)CC[C@H]2[C@@H]3C[C@H](C)C4=CC(=O)C=C[C@]4(C)[C@@]3(F)[C@@H](O)C[C@@]21C` [Fluorometholone], `CN(C)c1ccc(O)c2c1C[C@H]1C[C@H]3[C@H](N(C)C)C(O)=C(C(N)=O)C(=O)[C@@]3(O)C(O)=C1C2=O` [Minocycline hydrochloride] is higher in “fraction of imaged embryos annotated” value: 0.417 for the first, 0.8 for the second.

`Cc1ccc2c(c1)c1c3n2CCNC3CCC1` (stereo not given) [Pirlindole mesylate] and `CN1CCc2cccc3c2[C@H]1Cc1ccc(O)c(O)c1-3` [R(-) Apomorphine hydrochloride hemihydrate] are the same in “fraction of imaged embryos annotated” value: 0.833 for the first, 0.833 for the second.

Compared with `CC(C)CC(=O)N[C@H](C(=O)N[C@H](C(=O)N[C@@H](CC(C)C)[C@@H](O)CC(=O)N[C@@H](C)C(=O)N[C@@H](CC(C)C)[C@@H](O)CC(=O)O)C(C)C)C(C)C` [Pepstatin A], `COC(=O)C1=C(C)NC(C)=C(C(=O)OC(C)C)C1c1cccc2nonc12` (stereo not given) [Isradipine] is lower in “fraction of imaged embryos annotated” value: 0.818 for the first, 0 for the second.

Compared with `C=C1c2cccc(O)c2C(=O)C2=C(O)[C@]3(O)C(=O)C(C(N)=O)=C(O)[C@@H](N(C)C)[C@@H]3[C@@H](O)[C@H]12` [Methacycline hydrochloride], `NC(=O)NC1NC(=O)NC1=O` (stereo not given) [Allantoin] is higher in “fraction of imaged embryos annotated” value: 0.818 for the first, 0.917 for the second.

Going from `CNCCCC12CCC(c3ccccc31)c1ccccc12` [Maprotiline hydrochloride] to `CN[C@@H]1[C@@H](O[C@H]2O[C@H](CO)[C@@H](N)[C@H](O)[C@H]2O)OC2C[C@@H](N)[C@@H](O[C@H]3[C@H](O)[C@@H](O)[C@H](N)C[C@@H]3N)OC2[C@@H]1O` (stereo not given in full) [Apramycin], the “fraction of imaged embryos annotated” value falls from 0.909 to 0.75.
